Screening data: PubChem BioAssay, several laboratories
The list is not random: actives were taken first. Their share in the collection is about 4.2%.
Mtb FBA inh – inhibitors of M. tuberculosis fructose-bisphosphate aldolase | 360,000 compounds, 2.3% hits | inhibition, % at 1 µM | purified M. tuberculosis FBA, fluorescence read-out | P9WQA3; in the data active = inhibition above about 27%;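 also: 0% = vehicle and 100% = reference inhibitor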
Target sequence (P9WQA3 whole entry, looked up): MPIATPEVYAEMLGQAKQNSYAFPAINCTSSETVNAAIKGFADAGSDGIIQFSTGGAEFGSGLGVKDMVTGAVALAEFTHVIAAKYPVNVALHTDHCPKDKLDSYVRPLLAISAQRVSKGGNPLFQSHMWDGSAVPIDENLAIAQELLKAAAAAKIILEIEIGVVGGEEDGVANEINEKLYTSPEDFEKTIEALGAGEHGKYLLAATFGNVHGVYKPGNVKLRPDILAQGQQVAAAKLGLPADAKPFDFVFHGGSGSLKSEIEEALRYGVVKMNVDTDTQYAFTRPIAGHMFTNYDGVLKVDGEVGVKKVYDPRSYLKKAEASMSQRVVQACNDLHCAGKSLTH
GDH-TPI counter – counter-screen for M. tuberculosis FBA inhibitors: GDH-TPI coupled enzymes | GDH-TPI coupled enzyme counterscreen, NADH absorbance | inhibition, % at 4.8 µM | 360,000 compounds, 1.2% hits | AID 588335; in the data active = inhibition above about 30%;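 also: 0% = DMSO wells and 100% = wells lacking the enzyme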
CCHFV vOTU inh – CCHFV vOTU protease inhibition. AID 651958. Pep-AMC fluorescence. inhibition, % at 11.5 µM. 370,000 compounds, 0.55% hits; in the data active = inhibition above about 30%; also: 0% = vehicle wells with enzyme and 100% = no enzyme wells
RecA intein inh – blocks M. tuberculosis RecA intein splicing; AID 2221; cell-free RecA intein splicing, fluorescence; 290,000 compounds, 0.75% hits; inhibition, % (no concentration beside the values); in the data active = inhibition above about 30%; inconclusive = no clear call, values can overlap the other calls;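 also: 0% = vehicle wells and 100% = reference inhibitor control wells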
Mtb bLac sens – beta-lactam sensitization of Mtb H37Rv. M. tuberculosis H37Rv growth with meropenem, percent inhibition. inhibition, % at 25 µM. 330,000 compounds, 0.27% hits. AID 434955;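 also: growth measured after seven days incubation then overnight dye step; 0% = bacteria only wells and 100% = bacteria with antibiotic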
GFP chromophore – counter-screen: blocks GFP chromophore formation. shares compounds with RecA intein inh. cell-free GFP chromophore formation, fluorescence. EC50, µM. 2,100 compounds, 83% hits
Starred values were filed as active, the others as inactive; ? = inconclusive; · = no result given. Unless noted, no rule for the calls is given here.

SMILES | Mtb FBA inh | GDH-TPI counter | CCHFV vOTU inh | RecA intein inh | Mtb bLac sens | GFP chromophore
Cc1[nH]nc2c1C(c1cccc(OC(=O)N3CCOCC3)c1)C(C#N)=C(N)O2 (stereo not given) | 2.1 | -14.6 | 3.7 | 59.4* | -2.3 | 35.4*
O=C1c2ccccc2-c2onc3ccc(N4CCCC4)c1c23 | -2.1 | 11.0 | 15.2 | 54.9* | · | 24.2*
Cc1ccc(-c2ccc(/C=N/N=C3/NC(=O)C(CC(=O)O)S3)o2)c([N+](=O)[O-])c1 (stereo not given) | -4.2 | 35.9* | 15.7 | 47.6* | -3.4 | 33.9*
FC(F)(F)c1nnc(-c2ccccc2)nc1Sc1ccccc1 | -7.1 | -5.0 | -0.8 | 63.3* | 0.9 | 27*
COCc1[nH]nc2c1C(c1cccc(C(F)(F)F)c1)N(c1ccccc1)C2=O (stereo not given) | · | · | -0.1 | · | · | ·
O=C1c2cc(F)ccc2-n2c1nc1ccccc1c2=O | 0.8 | 4.6 | 29.2 | 94.3* | ? | >38
CC(=O)c1ccc(OC(=O)c2cccs2)cc1 | 1.6 | -3.1 | -5.5 | 35.5* | 22.0 | >38
CCOC(=O)c1c(C)oc2c1c(C=NCCC(=O)O)c(O)c1ccccc12 | -2.3 | 1.9 | 9.5 | 33.6* | 1.1 | 33.8*
Cc1cccc(NC(=O)n2ccc3ccc(-c4ccc5cc[nH]c5c4)cc32)c1 | · | · | 5.7 | · | · | ·
CCOc1ccc(Nc2oc(-c3ccco3)nc2C#N)cc1 | 3.6 | 16.4 | -2.2 | 8.7 | 69.8 | ·
COc1ccc(-c2cc(C(=O)N/N=C/C(C)=C\c3ccco3)[nH]n2)cc1 | · | · | 5.5 | · | · | ·
COC(=O)[C@]12C[C@H](CC(=O)NCCC(C)C)C(=O)N(Cc3ccccc3)C1=C[C@H](C1CCCC1)O[C@@H]2C | · | · | 15.2 | · | · | ·
COc1cc(/C=N/NC(=O)c2ccc(O)cc2)ccc1OCC(=O)Nc1cccc([N+](=O)[O-])c1 | 1.1 | 28.2 | -11.8 | -0.9 | 10.8 | ·
Cc1ccc(S(=O)(=O)N(C(=O)c2ccncc2)c2ccc(OC(=O)c3ccncc3)c3ccccc23)c(C)c1 | 0.1 | 8.6 | · | 98.2* | 23.8 | >38
CC(C)CN1C(=O)C[C@@]2(C(=O)N(C)c3ccc(NS(=O)(=O)c4ccc(F)cc4)cc32)C1c1ccccc1 (stereo not given in full) | · | · | 6.1 | · | · | ·
O=[N+]([O-])c1c(Nc2ccccc2O)cc(Cl)c2nonc12 | -7.0 | 5.6 | 12.6 | 96.2* | 10.2 | 1.47*
O=C(CS(=O)c1ccc(C(F)(F)F)cc1[N+](=O)[O-])Oc1ccccc1 (stereo not given) | 1.8 | 9.1 | 10.1 | 66.0* | 99.7 | 14.8*
CC[n+]1c(/C=C/N(C)c2ccccc2)sc2ccc(Cl)cc21 | -0.6 | 4.9 | 21.1 | 3.2 | 5.1 | ·
COc1cc(/C=C2/C(=O)N(c3ccc(C)c(C)c3)N=C2C)cc([N+](=O)[O-])c1O | -2.8 | 10.6 | -1.9 | 41.8* | 8.3 | 20.8*
C[C@H](O)[C@@H]1C(=O)N2CCc3c([nH]c4c(-c5ccccc5)cccc34)[C@@H]2C[C@@H]1N(C)C(=S)NCCc1ccccc1 | · | · | -13.3 | · | · | ·
Cc1cc(-c2n[nH]c(=S)n2/N=C/C=C/c2ccco2)n[nH]1 | 0.9 | 9.0 | 4.5 | 4.6 | -2.4 | ·
COc1cccc(/C=C2\CC3(OC(=O)C4CCCCC4)CCCN2C3)c1 (stereo not given) | · | · | 10.8 | · | · | ·
COc1cc(C=Nn2c(-c3cc(C)[nH]n3)n[nH]c2=S)cc(Br)c1O | · | · | 11.8 | · | · | ·
Cc1cccc(CNC(=O)NC2CCCCN(Cc3cccc(Cl)c3)C2=O)c1 (stereo not given) | · | · | -0.4 | · | · | ·
C=CCN1C(=O)[C@@H](CC(=O)N2CCN(C(=O)OCC)CC2)[C@]2(C(=O)OC)CCCCC=C12 | · | · | -7.4 | · | · | ·
SMILES | Mtb FBA inh | GDH-TPI counter | CCHFV vOTU inh | RecA intein inh | Mtb bLac sens | GFP chromophore
O=S(=O)(c1cccs1)N1CCC(c2cn3ccccc3n2)CC1 | · | · | -12.1 | · | · | ·
Cc1ccc(C(=O)C(OC(=O)CN2C(=O)c3ccccc3C2=O)c2ccccc2)cc1C (stereo not given) | 3.3 | 1.3 | -19.9 | 30.8* | 3.6 | >38
Oc1c(C=NCc2ccc(F)cc2)[nH]c2ccc(Br)c(Cl)c12 | · | · | 5.0 | 42.7* | -6.5 | 6.09*
Cc1ccc(CN=Cc2[nH]c3ccc(Br)c(Cl)c3c2O)cc1 | -2.7 | 0.8 | -7.2 | 74.7* | 12.4 | 4.81*
CC1=NNC(=O)C1Cc1ccccc1C (stereo not given) | 2.0 | 6.3 | -2.8 | 95.3* | -2.9 | 0.737*
O=C(CCc1ccccc1-c1ccccc1CCNC(=O)c1ccc(F)c(F)c1)NCc1ccccc1 | · | · | 5.2 | · | · | ·
